What all share (assay): NCI-60 one-dose screen, 48 h (100 = growth as untreated, 0 = no growth, -100 = all killed)
What all share (settings): 10 µM unless noted

Assay [1] deals with SR leukemia.
For assay [2], the system named is RPMI-8226 leukemia.
Assay [3] concerns OVCAR-8 ovarian.
Assay [4] has as its system OVCAR-5 ovarian.
Assay [5] deals with OVCAR-4 ovarian.
For assay [6], the system named is SK-OV-3 ovarian.
In assay [7] the test system is IGROV1 ovarian.
Assay [8] concerns OVCAR-3 ovarian.
For assay [9], the system named is HS 578T breast.
For assay [10], the system named is NCI/ADR-RES ovarian.
Assay [11] concerns T-47D breast.
In assay [12] the test system is BT-549 breast.
The subject of assay [13] is MDA-MB-435 melanoma.
The subject of assay [14] is SW-620 colon.
In assay [15] the test system is MCF7 breast.
The subject of assay [16] is HCT-116 colon.
Assay [17] has as its system HCC-2998 colon.
Assay [18] concerns KM12 colon.

Compounds without any hit were thinned out: in the full panel of roughly 83,000, 20% have a hit.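 Cells were grown in 96-well plates and exposed to the test compound at a single concentration for 48 hours; results are reported as percent growth, with values below 10 considered active.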 A number with no mark means an inactive call. Activity calls are given as the source filed them.

These results are taken from PubChem BioAssay (NCI).

In the case of `Cc1cc(Nc2nc(N3CCOCC3)nc3ccccc23)n[nH]1`, the growth is 10.8% in assay [1]; 82.5% in assay [2]; 104% in assay [3]; 88.7% in assay [4]; 52.5% in assay [5]; 20.5% in assay [6]. The growth in assay [7] is 30.9%; in assay [8] it was 58.6%; in [9], 16.3%; in assay [10] it was 86.3%; in assay [11] it was 72.5%; in assay [12], 61.5%. In addition, the growth was 57.4% in assay [13]; 79.3% in assay [14]; 47.8% in [15]; 40.1% in assay [16]; 83.4% in assay [17]; 10.3% in assay [18].
For `COc1cc(/C=C2\CN(C(=O)CCN3CCC(=NO)CC3)C/C(=C\c3cc(OC)c(OC)c(OC)c3)C2=O)cc(OC)c1OC`, the growth was 9.11% (active) in assay [1]; -40.1% (active) in assay [2]; 1.55% (active) in assay [3]; -65.4% (active) in assay [4]; -82.4% (active) in assay [5]; -7.89% (active) in assay [6]. Further, the growth in assay [7] was -53.4% (active); in assay [8], -97.6% (active); in assay [9], 6.39% (active); in assay [10] it was 9.97% (active); in assay [11], 4.37% (active); in assay [12] it was -81.4% (active). The growth is -81.9% (active) in [13]; -74.5% (active) in assay [14]; -54.3% (active) in [15]; -56.7% (active) in assay [16]; -79.8% (active) in assay [17]; -83.9% (active) in [18].
In the case of `CN1CCN(Cc2ccc(NC(=O)c3cncc(C#Cc4cnc(N)c5cccnc45)c3)cc2C(F)(F)F)CC1`, the growth in assay [1] was 15.4%; in assay [2] it was 18.5%; in assay [3], 29.5%; in assay [4], 12.5%; in assay [5], 36.8%; in [6], -10.9% (active). Moreover, the growth was 7.64% (active) in assay [7]; 34.6% in [8]; -2.09% (active) in assay [9]; 87% in [10]; 26.2% in [11]; 38.9% in assay [12]. The growth in assay [13] is 7.67% (active); in assay [14] it was 1.78% (active); in assay [15] it was 26.8%; in assay [16], 3.52% (active); in assay [17], 30.2%; in [18] it was 8.81% (active).
Consider `COc1ccc(CN2C(=O)/C(=C\c3cc(OC)c(OC)c(OC)c3)c3cc(OC)ccc32)cc1`, for which the growth in [1] was -31.1% (active); in assay [2], -35.9% (active); in assay [3], -43.2% (active); in [4] it was 15%; in assay [5], 27.2%; in assay [6] it was 7.88% (active). Further, the growth is -9.32% (active) in assay [7]; -10.8% (active) in assay [8]; 9.55% (active) in assay [9]; 6.96% (active) in assay [10]; -0.59% (active) in [11]; 27.1% in assay [12]. Moreover, the growth is -0.0336% (active) in [13]; -64.1% (active) in assay [14]; 7.67% (active) in assay [15]; -79.6% (active) in [16]; 74.1% in assay [17]; -86% (active) in [18].
Turning to `COc1cc(C2C(C(=O)c3cccs3)=C(O)C(=O)N2CCN2CCOCC2)cc(OC)c1OC` (centres undefined), the growth in assay [1] was 111%; in [2], 108%; in assay [3], 113%; in [4], 108%; in assay [5], 110%; in assay [6], 109%. Further, the growth in assay [7] is 100%; in assay [8], 102%; in [9] it was 112%; in assay [10], 107%; in [11], 104%; in [12], 107%. Moreover, the growth is 99.5% in assay [13]; 97.2% in assay [14]; 95.1% in [15]; 101% in assay [16]; 101% in [17]; 98.3% in [18].
In the case of `COc1ccc2c(c1)C(=O)/C(=C/c1cccc(OCC(=O)Nc3nc4c(s3)CCCC4)c1)O2`, the growth was -17.2% (active) in assay [1]; -6.7% (active) in assay [2]; 10.4% in assay [3]; -13.6% (active) in assay [4]; 8.81% (active) in assay [5]; 119% in assay [6]. The growth is -47.4% (active) in assay [7]; -68.6% (active) in [8]; -16.2% (active) in [9]; 10.4% in [10]; 47.1% in assay [11]; -65.4% (active) in assay [12]. In addition, the growth in [13] is 27.3%; in assay [14], -61.6% (active); in assay [15] it was 21.9%; in [16] it was -25.7% (active); in [17], -66.7% (active); in assay [18] it was -68.3% (active).
As to `O=c1[nH]c(-c2ccccn2)nc2sc3c(c12)CCCCC3`, the growth in assay [1] was 27.3%; in [2] it was 40.2%; in assay [3], 36.1%; in assay [4] it was 72.1%; in [5], 23.6%; in assay [6], 53%. In addition, the growth in assay [7] is 45.1%; in assay [8], 40.3%; in assay [9] it was 81.7%; in assay [10] it was 15.1%; in assay [11], 33.8%; in assay [12], 70.1%. Also, the growth in assay [13] is 55.7%; in assay [14], 29.5%; in [15], 32.9%; in assay [16], 24.7%; in assay [17], 68.7%; in assay [18], 39.4%.
With `O=C(Nc1ccc(F)cc1)Nc1ccc(CCO)cc1`, the growth in [1] is 103%; in assay [2], 108%; in assay [3], 104%; in assay [4], 114%; in assay [5], 97.6%; in assay [6], 113%. In addition, the growth in assay [7] was 99.9%; in assay [8], 117%; in [9], 106%; in assay [10], 108%; in [11], 104%; in assay [12], 108%. In addition, the growth in assay [13] is 97.4%; in assay [14], 108%; in [15], 109%; in [16], 94.7%; in assay [17] it was 108%; in [18], 108%.
